The record followed here is PubChem BioAssay (NCATS).

Calls of active or inactive are those of the source. The call rests on the fitted dose curve.

For the experiment the following is noted: Ebola virus entry assay, ratio channel readout.
As for `C#CCN[C@@H]1CCc2ccccc21`, the result was inactive.
Consider `CCc1cc(C(N)=S)ccn1`, for which the result was inactive.
Consider `C=CCN1C[C@H](C(=O)N(CCCN(C)C)C(=O)NCC)C[C@@H]2c3cccc4[nH]cc(c34)C[C@H]21`, for which the outcome was inactive.
For the molecule `CCC1(C)CC(=O)NC1=O` (centres undefined), the outcome was inactive.
For `Clc1ccc2nsnc2c1NC1=NCCN1`, the outcome was inactive.
For `Nc1ccn([C@@H]2O[C@H](CO)[C@@H](O)C2O)c(=O)n1` (some centres undefined) the value was “inactive”; for `C=CCC1([C@H](C)CCC)C(=O)NC(=O)NC1=O`, “inactive”; for `NCCCCCC(=O)O`, “inactive”.
In the case of `O=C(O)CCCc1ccc(N(CCCl)CCCl)cc1`, the outcome was inactive.
As to `COCCCOc1ccnc(CS(=O)c2nc3ccccc3[nH]2)c1C` (centres undefined), the outcome was inactive.
Take `Nc1ncn([C@H]2C[C@H](O)[C@@H](CO)O2)c(=O)n1`: the result was inactive.
As for `OCCOCCN1CCN(C2=Nc3ccccc3Sc3ccccc32)CC1`, the outcome was inactive.
For `NS(=O)(=O)c1cc2c(cc1C(F)(F)F)NC(Cc1ccccc1)NS2(=O)=O` (centres undefined), the outcome was inactive.
Regarding `CC(NC(C)(C)C)C(=O)c1cccc(Cl)c1` (centres undefined), the outcome was inactive.
With `CN=C(NC#N)NCCSCc1nc[nH]c1C`, the result was inactive.
Turning to `C[C@](N)(Cc1ccc(O)cc1)C(=O)O`, the outcome was inactive.
Consider `CN1C(C(=O)Nc2ccccn2)=C(O)c2ccccc2S1(=O)=O`, for which the outcome was inactive.
Consider `CO[C@H]1C=CO[C@@]2(C)Oc3c(C)c(O)c4c(O)c(c(/C=N/N5CCN(C6CCCC6)CC5)c(O)c4c3C2=O)NC(=O)/C(C)=C\C=C[C@H](C)[C@H](O)[C@@H](C)[C@@H](O)[C@@H](C)[C@H](OC(C)=O)[C@@H]1C`, for which the outcome was inactive.
As for `Cc1nnc(SCC2=C(C(=O)O)N3C(=O)[C@@H](NC(=O)Cn4cnnn4)[C@H]3SC2)s1`, the outcome was inactive.
